The nature of test [1]: antimalarial activity against Dd2 strain (AID 2302;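 active means growth inhibition above 50% at the single 2 µM test dose, taken to imply half-maximal potency below 2 µM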;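 further: 0% = DMSO untreated growth and 100% = chloroquine plus artemisinin killed control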). To be noted: P. falciparum Dd2 in RBCs, LDH growth readout, 72 h; at 2 µM; stronger effect = higher value.
Test [2] is described as follows: HepG2 cytotoxicity, primary screen, cytotoxicity control for P. falciparum antimalarial project, cell-based, ATP luminescence (AID 2303;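 active means inhibition above 50%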;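 further: 0% = DMSO wells and 100% = digitonin-killed cells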). To be noted: HepG2 viability, 24-48 h, at 10 µM, stronger effect = higher value.
For test [3], the target named is L-lactate dehydrogenase (Plasmodium falciparum (isolate CDC / Honduras)) (UniProt Q27743). The test is described as follows: PfLDH activity inhibition – cell lysate, 3D7 strain, counter-screen for P. falciparum growth inhibition project (AID 2304).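 Further: 0% = vehicle and 100% = reference inhibitor.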 As to conditions: P. falciparum 3D7 crude extract, LDH APAD/NBT absorbance; at 2 µM; stronger effect = higher value.
A short description of test [4]: inhibition of 3D7 malaria parasite growth – strain 3D7 (AID 2306).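 Further: 0% = DMSO wells and 100% = chloroquine plus artemisinin control wells.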 As to conditions: P. falciparum 3D7 erythrocytic growth, LDH absorbance, 72 h; at 2 µM; stronger effect = higher value.
In test [5] the target is Calcium-dependent protein kinase 1 (Plasmodium falciparum (isolate 3D7)) (UniProt P62344). The test is described as follows: PfCDPK1 kinase inhibitors, biochemical, TCAMS library (AID 1159585; cut-off not given, nearly all actives have IC50 up to about 0.98 µM;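 further: inhibitors leave more ATP so luminescence rises with inhibition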). To be noted: recombinant PfCDPK1, Kinase-Glo ATP depletion luminescence.
Test [6] concerns the target Plasmodium falciparum protein kinase 6 (PK6, PF3D7_1337100) (UniProt Q8IDW1). The test is described as follows: PfPK6 kinase inhibitors, biochemical, TCAMS library (AID 1159586). As to conditions: recombinant PfPK6, Kinase-Glo ATP depletion luminescence.
In test [7] the target is Protein kinase 7 (PK7), Plasmodium falciparum 3D7 (PF3D7_0213400) (UniProt Q7YTF7). The test is described as follows: inhibition of Plasmodium PK7 catalytic activity – biochemical, TCAMS antimalarial set, Kinase-Glo luminescence (AID 1159587). As to conditions: recombinant PfPK7, Kinase-Glo ATP depletion luminescence.
The target of test [8] is Calcium-dependent protein kinase 4 (Plasmodium falciparum (isolate 3D7)) (UniProt Q8IBS5). The test is described as follows: PfCDPK4 kinase inhibitors, biochemical, TCAMS library (AID 1159588; cut-off not given, nearly all actives have IC50 up to about 0.91 µM). To be noted: recombinant PfCDPK4, Kinase-Glo ATP depletion luminescence.

Values without a mark were called inactive. For part of these data: Potency and affinity values are given separately. The source made the active and inactive calls. Unless noted, how the calls were made is not given here.

Chain of Plasmodium falciparum protein kinase 6 (PK6, PF3D7_1337100) (Q8IDW1 1-305): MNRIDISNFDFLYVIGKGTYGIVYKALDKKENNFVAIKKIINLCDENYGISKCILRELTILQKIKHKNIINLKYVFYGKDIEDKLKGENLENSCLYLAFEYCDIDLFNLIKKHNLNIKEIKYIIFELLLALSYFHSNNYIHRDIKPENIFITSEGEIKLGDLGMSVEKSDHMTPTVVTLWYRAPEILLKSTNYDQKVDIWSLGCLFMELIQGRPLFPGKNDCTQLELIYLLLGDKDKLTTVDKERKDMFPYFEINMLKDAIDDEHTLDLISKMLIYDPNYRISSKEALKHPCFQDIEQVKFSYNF
Chain of L-lactate dehydrogenase (Plasmodium falciparum (isolate CDC / Honduras)) (Q27743 whole entry, looked up): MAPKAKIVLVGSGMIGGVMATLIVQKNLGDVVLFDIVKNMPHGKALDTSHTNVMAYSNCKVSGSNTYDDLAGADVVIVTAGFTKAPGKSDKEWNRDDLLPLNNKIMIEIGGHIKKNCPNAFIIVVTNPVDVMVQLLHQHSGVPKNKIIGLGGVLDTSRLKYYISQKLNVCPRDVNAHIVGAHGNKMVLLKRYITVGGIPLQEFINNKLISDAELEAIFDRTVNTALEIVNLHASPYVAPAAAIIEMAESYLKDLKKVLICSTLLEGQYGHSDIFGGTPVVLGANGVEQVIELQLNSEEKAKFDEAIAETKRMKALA
Chain of Calcium-dependent protein kinase 4 (Plasmodium falciparum (isolate 3D7)) (Q8IBS5 whole entry, looked up): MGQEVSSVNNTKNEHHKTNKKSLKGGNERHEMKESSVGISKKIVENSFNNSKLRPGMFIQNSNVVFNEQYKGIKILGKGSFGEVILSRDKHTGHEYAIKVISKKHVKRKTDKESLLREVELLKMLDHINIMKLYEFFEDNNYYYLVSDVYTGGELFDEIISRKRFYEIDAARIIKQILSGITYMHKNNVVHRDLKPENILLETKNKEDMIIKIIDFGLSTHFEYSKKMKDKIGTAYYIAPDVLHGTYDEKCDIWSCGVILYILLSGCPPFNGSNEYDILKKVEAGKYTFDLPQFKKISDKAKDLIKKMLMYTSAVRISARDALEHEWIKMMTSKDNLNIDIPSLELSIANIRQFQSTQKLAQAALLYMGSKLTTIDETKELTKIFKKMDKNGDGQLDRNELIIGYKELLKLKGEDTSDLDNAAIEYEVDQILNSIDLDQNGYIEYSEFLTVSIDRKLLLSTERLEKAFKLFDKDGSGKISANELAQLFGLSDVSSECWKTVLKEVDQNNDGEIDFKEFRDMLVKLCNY
Chain of Calcium-dependent protein kinase 1 (Plasmodium falciparum (isolate 3D7)) (P62344 whole entry, looked up): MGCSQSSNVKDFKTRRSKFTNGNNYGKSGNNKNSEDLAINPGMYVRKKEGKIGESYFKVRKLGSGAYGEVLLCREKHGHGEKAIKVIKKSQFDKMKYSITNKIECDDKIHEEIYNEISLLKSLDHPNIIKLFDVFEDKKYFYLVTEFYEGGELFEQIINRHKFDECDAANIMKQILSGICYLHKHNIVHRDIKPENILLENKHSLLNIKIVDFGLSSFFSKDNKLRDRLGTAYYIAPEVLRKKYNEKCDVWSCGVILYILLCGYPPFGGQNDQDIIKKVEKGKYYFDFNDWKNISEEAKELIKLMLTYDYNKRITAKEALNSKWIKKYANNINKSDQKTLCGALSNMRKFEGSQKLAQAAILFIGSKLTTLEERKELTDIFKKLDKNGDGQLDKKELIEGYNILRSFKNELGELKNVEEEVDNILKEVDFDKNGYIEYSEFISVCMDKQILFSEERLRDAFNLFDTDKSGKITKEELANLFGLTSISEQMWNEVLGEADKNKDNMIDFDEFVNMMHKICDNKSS
Chain of Protein kinase 7 (PK7), Plasmodium falciparum 3D7 (PF3D7_0213400) (Q7YTF7 1-343): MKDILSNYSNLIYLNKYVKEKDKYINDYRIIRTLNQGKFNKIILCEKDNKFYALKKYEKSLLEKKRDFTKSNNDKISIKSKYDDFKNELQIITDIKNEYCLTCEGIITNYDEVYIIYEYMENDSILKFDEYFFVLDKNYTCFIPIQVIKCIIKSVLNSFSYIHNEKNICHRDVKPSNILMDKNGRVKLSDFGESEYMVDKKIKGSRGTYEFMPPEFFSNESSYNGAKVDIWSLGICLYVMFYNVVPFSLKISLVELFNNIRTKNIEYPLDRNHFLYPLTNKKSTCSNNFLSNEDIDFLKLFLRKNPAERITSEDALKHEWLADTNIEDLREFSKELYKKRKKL

Regarding `COc1cc(F)c2ncc(Cl)c(CCN3CCC(NCc4cc5c(cn4)OCCO5)CC3)c2c1`, the values for the growth inhibition in test [1] and in test [4] were 57% (active) and 89% (active), respectively. Besides, the values for the inhibition in test [2] and in test [3] were 2% and -1%, respectively. The outcome in test [5], in test [6], in test [7] and in test [8] was inactive.
On to `COc1cc2nc(NCC3CCCO3)n3nc(-c4ccccc4)nc3c2cc1OC` (stereo not drawn), for which the growth inhibition in test [1] is 97% (active); in test [4], 92% (active). For the same molecule, the results for the inhibition in test [2] and in test [3] were -9% and -7%, respectively. Besides, the outcome in test [5], in test [6], in test [7] and in test [8] was inactive.
Take `Cc1nnc2c(NC(=O)NC3CCCC3)cc3ccc(-c4cccc(CN(C)C)c4)cc3n12`: the growth inhibition was 25% in test [1] and 90% (active) in test [4]. For the same molecule, the inhibition was 42% in test [2] and 3% in test [3]. In addition, the outcome in test [5], in test [6], in test [7] and in test [8] was inactive.
For `Cc1cccc2[nH]c(-c3ccc(-c4ccc(NC(=O)C(C)CN(C)C)cc4)s3)nc12` (stereo not drawn), the growth inhibition in test [1] was 98% (active); in test [4], 100% (active). In addition, the inhibition in test [2] is 23%; in test [3] it was 0%. Further, the outcome in test [5], in test [6], in test [7] and in test [8] was inactive.
As to `O=C(/C=C/c1ccc(Cl)cc1Cl)NCCCCCN1CCC(c2c[nH]c3ccccc23)CC1`, the growth inhibition is 9% in test [1] and 99% (active) in test [4]. In addition, the inhibition in test [2] was 95% (active); in test [3], 1%. Besides, the outcome in test [5], in test [6], in test [7] and in test [8] was inactive.
Consider `COc1cc2nc(N3CCC(CNC(=O)/C=C/c4cccc(C)c4)CC3)nc(N)c2cc1OC`, for which the values for the growth inhibition in test [1] and in test [4] were 68% (active) and 101% (active), respectively. The inhibition in test [2] was 16%; in test [3], -8%. Also, the result in test [5], in test [6], in test [7] and in test [8] was inactive.
In the case of `CC(=NNC(=S)NCCc1ccccc1)c1ccccn1`, the growth inhibition is 99% (active) in test [1] and 100% (active) in test [4]. Besides, the inhibition in test [2] is 73% (active); in test [3], 8%. In addition, the outcome in test [5], in test [6], in test [7] and in test [8] was inactive.
`Cc1cccc2[nH]c(-c3ccc(-c4cccc(CN5CCCC(O)C5)c4)s3)nc12` (stereo not drawn): the figures for the growth inhibition in test [1] and in test [4] were 18% and 95% (active), respectively. The inhibition is 13% in test [2] and 2% in test [3]. Besides, the result in test [5], in test [6], in test [7] and in test [8] was inactive.
For `O=C1CCCN1CCCNCc1ccc(-c2ccc(-c3nc4ccc(C(F)(F)F)cc4[nH]3)cc2)cc1`, the growth inhibition in test [1] was 98% (active); in test [4] it was 101% (active). Moreover, the inhibition in test [2] is 10%; in test [3] it was -5%. The result in test [5], in test [6], in test [7] and in test [8] was inactive.
Take `CN(C)CCCOc1ccc(-c2csc(NC(N)=NCc3ccccc3)n2)cc1`: the values for the growth inhibition in test [1] and in test [4] were 97% (active) and 100% (active), respectively. Moreover, the figures for the inhibition in test [2] and in test [3] were 57% (active) and 5%, respectively. The result in test [5], in test [6], in test [7] and in test [8] was inactive.
As to `CN1CCN(c2nc(NCCNc3ccc([N+](=O)[O-])cc3)c3ccccc3n2)CC1`, the results for the growth inhibition in test [1] and in test [4] were 25% and 90% (active), respectively. In addition, the inhibition is 37% in test [2] and 6% in test [3]. Moreover, the outcome in test [5], in test [6], in test [7] and in test [8] was inactive.
As for `C=CCC1OC(=O)c2cc(OC)cc(OC)c21` (stereo not drawn), the growth inhibition was 100% (active) in test [1] and 95% (active) in test [4]. Besides, the inhibition in test [2] was 100% (active); in test [3], 2%. In addition, the outcome in test [5], in test [6], in test [7] and in test [8] was inactive.
As for `COc1cc(C2=NN(S(=O)(=O)c3c(C)cc(C)cc3C)CCCC2)ccc1Cl`, the growth inhibition in test [1] was 76% (active); in test [4], 85% (active). The inhibition was 9% in test [2] and 1% in test [3]. Also, the result in test [5], in test [6], in test [7] and in test [8] was inactive.
As to `CC(CN1CCN(C)CC1)C(=O)Nc1ccc(-c2ccc(-c3nc4ccc(F)cc4[nH]3)cc2)cc1` (stereo not drawn), the growth inhibition in test [1] was 87% (active); in test [4], 101% (active). Also, the inhibition was 19% in test [2] and -5% in test [3]. Moreover, the result in test [5], in test [6], in test [7] and in test [8] was inactive.
As for `CN(C)c1ccc(-c2cscc2C(=O)NC2CCCN(Cc3cccnc3)C2)cc1` (stereo not drawn), the growth inhibition was 70% (active) in test [1] and 89% (active) in test [4]. Moreover, the inhibition was 5% in test [2] and 0% in test [3]. In addition, the result in test [5], in test [6], in test [7] and in test [8] was inactive.
As to `COc1nc2c(CCN3CC[C@H](NCc4ccc5c(c4)NC(=O)CO5)[C@H](O)C3)c(Cl)cnc2cc1F`, the values for the growth inhibition in test [1] and in test [4] were 22% and 90% (active), respectively. The inhibition in test [2] is 21%; in test [3], -3%. Moreover, the result in test [5], in test [6], in test [7] and in test [8] was inactive.
With `OCCn1c(CNCCCNc2nc3ccccc3[nH]2)cc2c(Cl)cc(Cl)cc21`, the growth inhibition in test [1] was 0%; in test [4], 95% (active). Further, the inhibition in test [2] was 29%; in test [3] it was -6%. The outcome in test [5], in test [6], in test [7] and in test [8] was inactive.
For the molecule `Oc1ccc(CCNc2nc(NCc3cccc(OCc4cccc(F)c4)c3)nc(N3CCNCC3)n2)cc1`, the growth inhibition in test [1] was -7%; in test [4], 86% (active). Also, the inhibition in test [2] is 27%; in test [3] it was -3%. Further, the result in test [5], in test [6], in test [7] and in test [8] was inactive.
As for `N/C(=N\c1cccc(Cc2ccc([N+](=O)[O-])cc2)n1)Nc1ccccc1`, the growth inhibition is 19% in test [1] and 96% (active) in test [4]. For the same molecule, the inhibition was 28% in test [2] and 4% in test [3]. Besides, the outcome in test [5], in test [6], in test [7] and in test [8] was inactive.
For the molecule `CN(Cc1cccc(F)c1)C1CCN(c2cc(NC(=O)c3ccc(F)cc3)ccn2)C1` (stereo not drawn), the growth inhibition was 14% in test [1] and 83% (active) in test [4]. In addition, the inhibition in test [2] is 7%; in test [3] it was -3%. The outcome in test [5], in test [6], in test [7] and in test [8] was inactive.
Regarding `CN(C)C1CCN(Cc2ccc(N3CCN(Cc4cccc5[nH]ccc45)CC3)nc2)CC1`, the growth inhibition is 17% in test [1] and 80% (active) in test [4]. Besides, the inhibition is 11% in test [2] and -2% in test [3]. Besides, the outcome in test [5], in test [6], in test [7] and in test [8] was inactive.

Source of the values: PubChem BioAssay.
